Results on eight compounds are retold here after PubChem BioAssay (NCI).

Test systems include NCI-H23 lung; NCI-H226 lung; NCI-H322M lung; HOP-62 NSCLC; NCI-H460 lung; HOP-92 NSCLC; NCI-H522 lung; A549/ATCC NSCLC; 786-0 renal; DU-145 prostate; K-562 leukemia; MALME-3M melanoma; MDA-MB-231 breast; RXF 393 renal; SF-268 CNS; SF-295 CNS; SF-539 CNS; UACC-257 melanoma; M14 melanoma.
Common to all, as to assay: NCI-60 one-dose screen, 48 h (100 = growth as untreated, 0 = no growth, -100 = all killed)
Details in all cases: 10 µM unless noted

The structures appear in SMILES notation. Compounds without any hit were thinned out: in the full panel of roughly 83,000, 20% have a hit.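 Testing used 96-well plates and a 48-hour single-concentration exposure. Example: -40 means 40% of the starting cells died.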 Values without a mark were called inactive. Activity calls are given as the source filed them. The calls were made as follows: active = growth percent below 10; inactive = the rest.

`O=C1/C(=C/c2ccccn2)SC(=S)N1N1CCOCC1`: the growth in the test on NCI-H23 lung was 96.7%; in the test with NCI-H226 lung it was 95.1%; in the test on NCI-H322M lung it was 97.5%; with HOP-62 NSCLC, 96.6%; in the test on NCI-H460 lung, 104%; in the test on HOP-92 NSCLC, 84.8%. In addition, the growth in the test with NCI-H522 lung is 86.8%; in the test with A549/ATCC NSCLC, 103%; with 786-0 renal it was 103%; in the test with DU-145 prostate, 104%; in the test with K-562 leukemia, 103%; with MALME-3M melanoma, 92.2%. Further, the growth is 92% in the test with MDA-MB-231 breast; 92.5% in the test with RXF 393 renal; 99% in the test with SF-268 CNS; 95.8% with SF-295 CNS; 105% in the test with SF-539 CNS; 91.8% in the test with UACC-257 melanoma. In addition, the growth with M14 melanoma is 100%.

For the compound `COc1cc(-c2ccc[nH]2)[nH]c1/C=C1\N=C(C)C(CC(=O)OCC(C)(C)C)=C1C`, the growth in the test on NCI-H23 lung is -46.8% (active); in the test on NCI-H226 lung it was -55.5% (active); in the test on NCI-H322M lung, -49.7% (active); in the test on HOP-62 NSCLC, -70.9% (active); in the test on NCI-H460 lung, -67.3% (active); in the test on HOP-92 NSCLC it was -51.3% (active). For the same compound, the growth was -62.8% (active) in the test with NCI-H522 lung; -69.1% (active) in the test on A549/ATCC NSCLC; -88.1% (active) with 786-0 renal; -73.9% (active) in the test on DU-145 prostate; -42.9% (active) with K-562 leukemia; -76.3% (active) in the test on MALME-3M melanoma. Also, the growth is -57.2% (active) in the test on MDA-MB-231 breast; -82.3% (active) in the test with RXF 393 renal; -70.8% (active) in the test with SF-268 CNS; -81.8% (active) with SF-295 CNS; -69.3% (active) in the test with SF-539 CNS; -81.4% (active) in the test with UACC-257 melanoma. The growth in the test on M14 melanoma was -86.3% (active).

`O=c1ccc2ccc(OCCN3CCCCC3)cc2o1`: the growth in the test with NCI-H23 lung was 98.4%; with NCI-H226 lung it was 103%; in the test with NCI-H322M lung it was 97%; in the test with HOP-62 NSCLC, 84.5%; with NCI-H460 lung it was 108%; in the test with HOP-92 NSCLC it was -17.3% (active). The growth in the test on NCI-H522 lung was 86.6%; with A549/ATCC NSCLC it was 98%; in the test with 786-0 renal, 99.5%; with DU-145 prostate it was 118%; in the test on K-562 leukemia it was -17.2% (active); in the test with MALME-3M melanoma, 107%. The growth in the test on MDA-MB-231 breast is 95.7%; in the test with RXF 393 renal, 114%; with SF-268 CNS, 110%; in the test on SF-295 CNS, 98.8%; in the test with SF-539 CNS it was 106%; with UACC-257 melanoma, 89.3%. Besides, the growth in the test on M14 melanoma was 96.1%.

Consider `CCCCn1c(NC(C)=O)c(S(=O)(=O)c2ccccc2)c2nc3ccccc3nc21`, for which the growth with NCI-H23 lung is 94%; in the test with NCI-H226 lung, 92.5%; in the test with NCI-H322M lung it was 105%; with HOP-62 NSCLC, 173%; in the test on NCI-H460 lung, 110%; with HOP-92 NSCLC, 4.95% (active). In addition, the growth in the test with NCI-H522 lung was 94.9%; in the test on A549/ATCC NSCLC it was 97.1%; in the test with 786-0 renal, 105%; in the test with DU-145 prostate it was 104%; in the test with K-562 leukemia, 69.3%; with MALME-3M melanoma it was 98.9%. Besides, the growth in the test on MDA-MB-231 breast was 109%; with RXF 393 renal, 86.8%; in the test with SF-268 CNS, 96.7%; with SF-295 CNS it was 111%; with SF-539 CNS it was 97.6%; in the test on UACC-257 melanoma it was 99.6%.

For the compound `CN(C)c1ccc([C@@H](C(=O)Nc2cccc([N+](=O)[O-])c2)N(C(=O)c2cc3ccccc3[nH]2)c2cccc([N+](=O)[O-])c2)cc1`, the growth in the test with NCI-H23 lung is 97.5%; with NCI-H226 lung, 97.5%; in the test on NCI-H322M lung it was 95%; in the test on HOP-62 NSCLC it was 88.7%; with NCI-H460 lung, 98.2%; in the test on HOP-92 NSCLC, 70.9%. In addition, the growth was 92.3% in the test on NCI-H522 lung; 92.9% in the test with A549/ATCC NSCLC; 95.5% in the test on 786-0 renal; 107% with DU-145 prostate; 100% with K-562 leukemia; 96.5% in the test with MALME-3M melanoma. In addition, the growth with MDA-MB-231 breast was 96.5%; in the test on RXF 393 renal, 100%; in the test with SF-268 CNS it was 97.4%; in the test on SF-295 CNS, 100%; in the test with SF-539 CNS, 90.3%; in the test on UACC-257 melanoma, 93.4%. The growth with M14 melanoma was 93.7%.

In the case of `O=S(=O)(Nc1ccc2ccccc2c1)c1ccc(-c2cnc(C3CC3)o2)cc1`, the growth in the test on NCI-H23 lung is 41.1%; with NCI-H226 lung, 62.1%; with NCI-H322M lung it was 48.7%; with HOP-62 NSCLC, 31.6%; in the test with NCI-H460 lung it was 15.2%; in the test with HOP-92 NSCLC it was 54.2%. The growth is -0.255% (active) in the test on NCI-H522 lung; 37.6% with A549/ATCC NSCLC; 42.7% in the test with 786-0 renal; 18% with DU-145 prostate; 10.4% in the test on K-562 leukemia; 50.3% in the test with MALME-3M melanoma. Also, the growth is 52.4% in the test on MDA-MB-231 breast; 2.78% (active) with RXF 393 renal; 53.5% with SF-268 CNS; 34.2% in the test with SF-295 CNS; 6.39% (active) in the test with SF-539 CNS; 44.5% in the test with UACC-257 melanoma. Moreover, the growth in the test on M14 melanoma was 19.4%.

Take `Cc1ccc(S(=O)(=O)c2nc(-c3ccccc3)oc2SCC(N)=O)cc1`: the growth in the test with NCI-H23 lung is 96.8%; in the test on NCI-H226 lung, 98.1%; with NCI-H322M lung it was 104%; in the test with HOP-62 NSCLC it was 98.3%; in the test on NCI-H460 lung it was 104%; with HOP-92 NSCLC, 83.2%. Further, the growth in the test on NCI-H522 lung was 76.3%; in the test with A549/ATCC NSCLC, 96.7%; in the test on 786-0 renal it was 95%; with DU-145 prostate it was 101%; in the test on K-562 leukemia, 88.2%; with MALME-3M melanoma, 98.9%. In addition, the growth is 104% with MDA-MB-231 breast; 99% in the test with RXF 393 renal; 90% in the test on SF-268 CNS; 98.9% with SF-295 CNS; 97.2% with SF-539 CNS; 113% with UACC-257 melanoma. Further, the growth in the test on M14 melanoma is 97.1%.

Take `O=C(O)c1cn(C2CC2)c2cc(N3CCN(C(=O)N4CCOCC4)CC3)c(F)cc2c1=O`: the growth in the test on NCI-H23 lung was 99.5%; with NCI-H226 lung it was 99.3%; in the test with NCI-H322M lung it was 104%; with HOP-62 NSCLC, 106%; in the test with NCI-H460 lung, 115%; in the test on HOP-92 NSCLC, 95.5%. The growth is 89.9% with NCI-H522 lung; 108% in the test on A549/ATCC NSCLC; 99.8% with 786-0 renal; 115% in the test on DU-145 prostate; 114% in the test with K-562 leukemia; 88.6% with MALME-3M melanoma. For the same compound, the growth was 104% with MDA-MB-231 breast; 94.6% in the test on RXF 393 renal; 97.9% in the test on SF-268 CNS; 106% in the test on SF-295 CNS; 102% in the test on SF-539 CNS; 98% in the test on UACC-257 melanoma. In addition, the growth in the test on M14 melanoma was 102%.
